A short description of experiment [1]: qHTS assay to test for compound auto fluorescence at 535 nm (green) in HEK293 cells (AID 720680).
The nature of experiment [2]: qHTS assay to test for compound auto fluorescence at 460 nm (blue) in HEK293 cell free culture (AID 720681). The gist of the method: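 Blue fluorescence (Ex 405/Em 460 nm, triamterene-equivalent) was read immediately after pin transfer of compound or DMSO into medium (DMEM, 10% FBS) without cells.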
On the technique in general: In qHTS, concentration-response curves come from the screen itself.

The nature of experiment [3]: qHTS assay to test for compound auto fluorescence at 535 nm (green) in HEK293 cell free culture (AID 720682). In short, it runs like this:
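No cells present: wells hold DMEM supplemented with 10% FBS, into which compound or vehicle is pinned. Green emission is then recorded (485 nm excitation, 535 nm emission) and scaled to fluorescein.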

The nature of experiment [4]: qHTS assay to test for compound auto fluorescence at 590 nm (red) in HEK293 cell free culture (AID 720683). In short, it runs like this: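 Red-channel autofluorescence of compounds in culture medium (DMEM, 10% FBS), no cells, measured at 540/590 nm. Rose Bengal sodium is the reference fluorophore for equivalence.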
Experiment [5] in a line: qHTS assay to test for compound auto fluorescence at 590 nm (red) in HepG2 cell free culture (AID 720684). The gist of the method: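 Steps: dispense MEM/10% FBS medium, no cells; pin compound or DMSO vehicle; read red channel, Ex/Em 540/590 nm. Output given as Rose Bengal sodium equivalents.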
Experiment [6] can be described thus: qHTS assay to test for compound auto fluorescence at 460 nm (blue) in HepG2 cell free culture (AID 720685). The gist of the method:
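Compound (23 nL) or DMSO pinned into cell-free MEM with 10% FBS; blue fluorescence read at 405/460 nm excitation/emission, expressed as auto-fluorescence equivalency to triamterene.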

The nature of experiment [7]: qHTS assay to test for compound auto fluorescence at 535 nm (green) in HepG2 cell free culture (AID 720686).
A short description of experiment [8]: qHTS assay to test for compound auto fluorescence at 460 nm (blue) in HepG2 cells (AID 720687). The gist of the method: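 Blue-channel autofluorescence (Ex/Em 405/460 nm, triamterene-equivalent) was measured after 1 hr compound exposure at 37 C, 5% CO2. Cells were HepG2, plated overnight at 37 C in MEM plus 10% FBS.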
Experiment [9] in a line: qHTS assay for identifying genotoxic compounds that show differential cytotoxicity against isogenic chicken DT40 cell lines with known DNA damage response pathways - Rev3 mutant cell line (AID 743014). Also: nearly all actives have a fitted effect of over 55% in size. Also: potency is read from the fitted curve at half-maximal effect.
A short description of experiment [10]: qHTS assay for identifying genotoxic compounds that show differential cytotoxicity against isogenic chicken DT40 cell lines with known DNA damage response pathways - Rad54/Ku70 mutant cell line (AID 743015). Also: nearly all actives have a fitted effect of over 60% in size. Also: potency is read from the fitted curve at half-maximal effect.
Experiment [11] is described as follows: qHTS assay to identify small molecule antagonists of the androgen receptor (AR) signaling pathway using the MDA cell line - cell viability counter screen (AID 743041; also: nearly all actives have a fitted effect of over 45% in size; also: potency is read from the fitted curve at half-maximal effect). In short, it runs like this:
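Cells were plated at 3,000 per well and left 5 h. Compounds in DMSO were then pinned in, followed by R1881. After 16 h at 37C, CellTiter-Fluor fluorescence gave viability.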

Experiment [12] can be described thus: qHTS assay to identify small molecule antagonists of the thyroid receptor (TR) signaling pathway - cell viability counter screen (AID 743064). Also: nearly all actives have a fitted effect of over 50% in size. Also: potency is read from the fitted curve at half-maximal effect. In short, it runs like this: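 Rat GH3 pituitary tumor cells stably expressing two TR response elements driving luciferase were plated, rested 4 h, then dosed with library compounds and T3 (1 nM final). After 23.5 h at 37 °C, CellTiter-Fluor was added for 30 min and fluorescence recorded.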

In experiment [13] the target is Glucocorticoid receptor (Homo sapiens) (UniProt P04150). As to the kind of experiment: qHTS assay to identify small molecule agonists of the glucocorticoid receptor (GR) signaling pathway (AID 720691; active = well fitted activation curve with a large enough effect in the signal ratio in the repeat runs, not every such curve was filed as active; the % refers to the signal ratio). In short, it runs like this:
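qHTS in GR-bla HeLa cells: 4 h settling at 37 C/5% CO2, 18 h compound incubation at 37 C, 2 h LiveBLAzer B/G FRET substrate at room temperature, fluorescence intensity measured.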

The target is the same in experiment [14]. The experiment in a line: qHTS assay to identify small molecule antagonists of the glucocorticoid receptor (GR) signaling pathway (AID 720692; active = well fitted inhibition curve with a large enough effect in the signal ratio in the repeat runs, not every such curve was filed as active; the % refers to the signal ratio). The gist of the method: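 Inhibition of glucocorticoid signalling is measured in HeLa cells with a GRE-controlled beta-lactamase reporter; cells are co-treated with compound and 5 nM dexamethasone (final) for 18 h before FRET substrate readout.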

Experiment [15] can be described thus: qHTS assay to identify small molecule antagonists of the glucocorticoid receptor (GR) signaling pathway - cell viability counter screen (AID 720693). Also: nearly all actives have a fitted effect of over 55% in size. Also: potency is read from the fitted curve at half-maximal effect.
The nature of experiment [16]: qHTS assay for identifying genotoxic compounds that show differential cytotoxicity against isogenic chicken DT40 cell lines with known DNA damage response pathways - wild type cell line (AID 743012). Also: nearly all actives have a fitted effect of over 60% in size. In short, it runs like this:
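First, wild type DT40 cells were plated at 300 per well and equilibrated about 0.5 h at 37 C/5% CO2. Next, compounds in DMSO were added and exposure lasted 40 h. Finally, CellTiter-Glo was added for 30 min at room temperature and luminescence recorded.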

Experiment [17] in a line: qHTS assay to identify small molecule antagonists of the androgen receptor (AR) signaling pathway - cell viability counter screen (AID 743033; also: nearly all actives have a fitted effect of over 45% in size; also: potency is read from the fitted curve at half-maximal effect).

The structures appear in SMILES notation. “And” between values parts separate entries of the source, which are not always exact repeats. Identical values can stand only once. Inconclusive results are not listed. A structure can be active in one record and inactive in another. The source made the active and inactive calls. Unless noted, calls follow the shape of the dose curve; as a rule, active = well fitted curve in the direction sought with a large enough effect in the repeat runs; inconclusive = weak or mixed curves; inactive = no such curve, though single readings can be large; an effect the other way counts as inactive or inconclusive.

Glucocorticoid receptor (Homo sapiens), sequence (P04150 whole entry, looked up): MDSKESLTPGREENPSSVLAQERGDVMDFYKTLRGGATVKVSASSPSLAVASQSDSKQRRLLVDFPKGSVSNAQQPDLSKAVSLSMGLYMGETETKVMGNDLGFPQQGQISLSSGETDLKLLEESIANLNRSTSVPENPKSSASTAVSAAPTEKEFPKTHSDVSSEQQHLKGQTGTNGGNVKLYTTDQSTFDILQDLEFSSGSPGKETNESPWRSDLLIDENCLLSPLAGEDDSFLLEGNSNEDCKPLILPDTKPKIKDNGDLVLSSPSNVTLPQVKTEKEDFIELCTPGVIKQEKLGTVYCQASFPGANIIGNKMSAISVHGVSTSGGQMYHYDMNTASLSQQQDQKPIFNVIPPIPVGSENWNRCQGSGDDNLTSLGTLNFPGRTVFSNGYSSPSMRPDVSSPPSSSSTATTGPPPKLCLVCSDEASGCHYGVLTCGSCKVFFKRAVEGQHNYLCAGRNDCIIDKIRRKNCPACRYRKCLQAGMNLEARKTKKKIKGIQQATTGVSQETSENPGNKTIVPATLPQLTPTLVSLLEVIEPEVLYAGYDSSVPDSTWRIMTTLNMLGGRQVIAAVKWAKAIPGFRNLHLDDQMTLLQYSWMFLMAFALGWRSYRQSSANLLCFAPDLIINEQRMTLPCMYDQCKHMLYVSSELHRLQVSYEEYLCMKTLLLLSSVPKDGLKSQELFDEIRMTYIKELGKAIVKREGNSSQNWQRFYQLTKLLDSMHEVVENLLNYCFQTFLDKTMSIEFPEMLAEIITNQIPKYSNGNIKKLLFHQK

Consider `CCN(Cc1c(F)cccc1Cl)c1c([N+](=O)[O-])cc(C(F)(F)F)cc1[N+](=O)[O-]`, for which the Potency result in experiment [1], in experiment [2], in [3], in [4], in experiment [5] and in [6] was “inactive” each time. In addition, the Potency result in experiment [7], in experiment [8], in experiment [11] and in [12] was “inactive” throughout. Besides, the Potency is 27.3 µM (active) in experiment [9] and 24.3 µM (active) in experiment [10].
For the compound `COc1ccc(CN(CCN(C)C)c2ccccn2)cc1`, the Potency result in experiment [1], in experiment [2], in [4], in experiment [5], in [6] and in experiment [7] was “inactive” in each case. The Potency result in experiment [8], in experiment [13], in experiment [14], in experiment [15], in experiment [16] and in experiment [9] was “inactive” in each case. In addition, the Potency entry in [10], in experiment [17] and in [11] was “inactive” each time.
Turning to `O=C1NS(=O)(=O)c2ccccc21`, the Potency result in experiment [1], in experiment [2], in [3], in experiment [4], in experiment [5] and in experiment [6] was “inactive” each time. The Potency entry in experiment [7], in [8], in [15], in experiment [9], in [10] and in [17] was “inactive” throughout. Besides, the Potency result in experiment [11] and in experiment [12] was “inactive” throughout.
As to `CCCCCCCCCCCC[N+](C)(C)Cc1ccccc1`, the Potency result in experiment [1], in experiment [2], in experiment [3], in [4], in experiment [5] and in experiment [6] was “inactive” each time. Besides, the Potency entry in [7] and in experiment [8] was “inactive” each time. Further, the Potency in [15] was 8.49 µM (active) and 19.1 µM (active) and 18.9 µM (active); in experiment [9], 298 nM (active) and 67.3 nM (active) and 1.05 µM (active); in [10], 668 nM (active) and 107 nM (active) and 1.05 µM (active); in experiment [17], 21.3 µM (active) and 19.1 µM (active) and 21.2 µM (active); in [11] it was 29.8 µM (active) and 23.9 µM (active) and 37.4 µM (active); in experiment [12], 5.96 µM (active) and 12 µM (active) and 14.9 µM (active).
Take `NS(=O)(=O)c1cc2c(cc1Cl)NCNS2(=O)=O`: the Potency result in experiment [1], in [2], in experiment [4], in [5], in [6] and in experiment [7] was “inactive” in each case. The Potency result in experiment [8], in experiment [13], in [14], in experiment [15], in experiment [9] and in [10] was “inactive” each time. Further, the Potency entry in experiment [17], in [11] and in experiment [12] was “inactive” each time.
Regarding `Cc1ccc(S(=O)(=O)O)cc1`, the Potency entry in experiment [1], in experiment [2], in experiment [3], in experiment [4], in [5] and in experiment [6] was “inactive” each time. In addition, the Potency entry in experiment [7], in [8], in [15], in experiment [9], in experiment [10] and in experiment [17] was “inactive” throughout. Moreover, the Potency entry in experiment [11] and in [12] was “inactive” in each case.
Regarding `O=C1NC(=O)C(c2ccccc2)(c2ccccc2)N1`, the Potency entry in experiment [1], in experiment [2], in experiment [4], in experiment [5], in experiment [6] and in [7] was “inactive” in each case. The Potency entry in [8], in experiment [13], in [14], in experiment [15], in [16] and in experiment [9] was “inactive” in each case. Also, the Potency entry in [10], in experiment [17], in experiment [11] and in experiment [12] was “inactive” in each case.
On to `CC(O)(P(=O)(O)O)P(=O)(O)O`, for which the Potency result in experiment [1], in experiment [2], in experiment [3], in [4], in experiment [5] and in experiment [6] was “inactive” each time. In addition, the Potency result in [7], in [8], in experiment [15], in experiment [16], in [9] and in experiment [10] was “inactive” throughout. Moreover, the Potency result in experiment [17], in [11] and in experiment [12] was “inactive” each time.
As for `O=C(O)CC(O)C(=O)O` (stereo not given), the Potency entry in experiment [1], in experiment [2], in experiment [3], in experiment [4], in experiment [5] and in experiment [6] was “inactive” throughout. Moreover, the Potency result in experiment [7], in [8], in experiment [15], in experiment [16], in experiment [9] and in experiment [10] was “inactive” each time. The Potency result in [17], in [11] and in experiment [12] was “inactive” in each case.
On to `Cn1c(=O)c2c(ncn2C)n(C)c1=O`, for which the Potency entry in [1], in [2], in experiment [4], in experiment [5], in experiment [6] and in experiment [7] was “inactive” in each case. Further, the Potency entry in experiment [8], in experiment [13], in experiment [14], in experiment [15], in experiment [16] and in [17] was “inactive” throughout. For the same compound, the Potency entry in experiment [12] is “inactive”. Also, the Potency entry is “inactive and 49.2 µM (active)” in experiment [9]; “inactive and 49.2 µM (active)” in [10].
Regarding `CC(=O)CC(c1ccccc1)c1c(O)c2ccccc2oc1=O` (stereo not given), the Potency entry in [1], in [2], in [3], in experiment [4], in experiment [5] and in [6] was “inactive” throughout. Also, the Potency entry in experiment [7], in experiment [8], in experiment [15], in experiment [16], in experiment [9] and in [10] was “inactive” in each case. Also, the Potency entry in experiment [17], in [11] and in experiment [12] was “inactive” throughout.
For the compound `F[B-](F)(F)F`, the Potency result in [1], in experiment [2], in experiment [3], in experiment [4], in [5] and in experiment [6] was “inactive” in each case. In addition, the Potency result in experiment [7], in [8], in [15], in experiment [16], in [9] and in [10] was “inactive” in each case. The Potency result in experiment [17], in experiment [11] and in [12] was “inactive” each time.
On to `CN(N=O)C(=O)N[C@@H]1[C@@H](O)[C@H](O)[C@@H](CO)O[C@@H]1O`, for which the Potency result in experiment [1], in experiment [2], in [4], in experiment [5], in experiment [6] and in [7] was “inactive” each time. Besides, the Potency result in experiment [8], in experiment [13], in experiment [14], in experiment [15], in [9] and in [10] was “inactive” each time. Further, the Potency entry in experiment [17], in experiment [11] and in experiment [12] was “inactive” in each case.
With `O=CC(=O)c1ccccc1`, the Potency entry in experiment [1], in experiment [2], in experiment [4], in experiment [5], in experiment [6] and in [7] was “inactive” each time. Moreover, the Potency result in [8], in experiment [13], in [14], in [15], in experiment [16] and in [10] was “inactive” throughout. Besides, the Potency result in experiment [17], in experiment [11] and in [12] was “inactive” in each case.
With `O=C1O[C@H]([C@@H](O)CO)C(O)=C1O`, the Potency result in experiment [1], in [2], in experiment [4], in [5], in [6] and in experiment [7] was “inactive” in each case. In addition, the Potency entry in experiment [8], in experiment [13], in [14], in experiment [15], in experiment [17] and in experiment [11] was “inactive” throughout. For the same compound, in experiment [12], the Potency result was “inactive”. For the same compound, the Potency result in experiment [9] was “inactive and 21.7 µM (active)”; in experiment [10], “inactive and 48.6 µM (active)”.

The values above are taken from PubChem BioAssay (Tox21).
